Screens (PubChem)
Sampled rows, rich in hits. Any-hit rate of the full collection: about 12%.
HP1b binding inh: inhibitors of HP1-beta chromodomain binding to methylated histone tails; P83916; 390,000 compounds, 0.56% hits; AlphaScreen HP1-beta / biotin-H3K9me3 peptide binding; Potency, µM (series often up to 114 µM), for inactives: at the top dose activity change, negative = inhibition, most hits filed as inhibitors; further: nearly all actives have a fitted effect of over 70% in size
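AlphaScreen: HP1-beta (50 nM) preformed 30 min with biotin-H3(1-18)K9me3 peptide (50 nM) in PBS pH 7.4, 0.01% Tween-20. Compound added for 30 min at RT, then streptavidin donor/nickel chelate acceptor beads (10 ug/mL) for 30 min.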
G9a inh: blocks human histone lysine methyltransferase G9a. Q96KQ7. G9a H3K9 monomethylation, AlphaScreen, 2 h. Potency, µM (series often up to 102 µM), for inactives: at the top dose activity, negative = inhibition, most hits filed as inhibitors. 350,000 compounds, 8.8% hits. AID 504332; further: on the % scale 0 is the no-effect control and ±100 the full control effect; nearly all actives have a fitted effect of over 75% in size
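Readings reflect AlphaScreen signal from monomethyl-H3K9 antibody detection. HMT at 20 nM; substrate b-H3K9 500 nM; cofactor SAM 20 uM; 2 h RT reaction; compounds tested as titrations in qHTS with 15 min preincubation.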
JMJD2A Tudor inh: JMJD2A Tudor domain (human) inhibition | O75164 | AlphaScreen JMJD2A-Tudor / H3K4me3 peptide binding | Potency, µM (doses to about 114 µM), without a hit: top-dose activity change, negative = inhibition, most hits filed as inhibitors | 390,000 compounds, 4.4% hits | AID 504339; further: on the % scale 0 is the no-effect control and ±100 the full control effect; nearly all actives have a fitted effect of over 50% in size
L3MBTL1 inh: L3MBTL1 (human) inhibition; AlphaScreen L3MBTL1–H3K9me1 peptide binding; Potency, µM (doses to about 57.1 µM), without a hit: at the top dose activity, negative = inhibition, hits mostly inhibitors; 230,000 compounds, 0.66% hits; AID 485360; further: on the % scale 0 is the no-effect control and ±100 the full control effect; nearly all actives have a fitted effect of over 60% in size
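Displacement of a biotinylated histone H3(1-15) peptide monomethylated at Lys9 (75 nM) from L3MBTL1 (50 nM) was measured by AlphaScreen after a 30 min room-temperature compound incubation; cefsulodin titration served as intraplate control.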
Sfp inh: blocks B. subtilis Sfp PPTase activity; 310,000 compounds, 3.5% hits; Potency, µM, for inactives: largest response in the series, negative = inhibition, hits mostly inhibitors; Q9F4F7; Biochemical Sfp PPTase activity, qHTS; AID 1490;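 further: the enzyme is Sfp with the accession as filed and its product quenches rhodamine fluorescence; 0% = enzyme reaction without inhibitor and -100% = no enzyme wells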
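Buffer: 50 mM Hepes-Na pH 7.6, 10 mM MgCl2, 0.01% Nonidet P-40, 0.01% BSA. Enzyme 15 nM, pre-exposed to compound 15 min; substrates then added and fluorescence change tracked over 30 min.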
BAZ2B block: BAZ2B (human) inhibition. Q9UIF8. AlphaScreen BAZ2B-H3K14Ac peptide displacement. Potency, µM (highest dose often 114 µM), for inactives: top-dose activity change, negative = inhibition, hits mostly inhibitors. 360,000 compounds, 4.4% hits; further: on the % scale 0 is the no-effect control and ±100 the full control effect; nearly all actives have a fitted effect of over 60% in size
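Complex of BAZ2B and biotin-H3K14Ac (50 nM apiece) forms over 30 min at RT, then faces library compounds up to 110 uM for another 30 min; AlphaScreen beads added, 20 min dark incubation, luminescence read.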
Active calls of the source: *; ? = inconclusive; / = no result shown; [ ] = remark or other dose. The call rests on the fitted dose curve; in most records, active means well fitted curve in the direction sought with a large enough effect; inconclusive means small, poorly fitted or top-dose-only effect, or another doubt; inactive means no such curve, though single readings can be large; an effect the other way counts as inactive or inconclusive. Potency means the concentration at half of the fitted maximal effect.

SMILES	HP1b binding inh	G9a inh	JMJD2A Tudor inh	L3MBTL1 inh	Sfp inh	BAZ2B block
CC1=CC(c2ccccc2)n2nc(N3C(=O)C4CC=CCC4C3=O)nc2N1 (stereo unspecified)	22.8%	25.1µM*	-32.8%	5.0%	8.5%	-35.0%
CNc1ccc(Cl)nn1	18.7%	19.8%[12.7 µM]	-1.4%	14.2%	14.3%	-7.9%
Cc1ccc(/C=C/C(=O)c2ccccc2)cc1	/	1.3%[12.7 µM]	61.5%	/	-4.5%	67.1%
O=S(=O)(O)c1nc2ccccc2n1CCOc1ccccc1	21.0%	50.1µM*	-26.3%	-2.7%	21.3%	-33.5%
CN(C)c1ccc(N2C(=NC(=O)COc3ccccc3)SC3CS(=O)(=O)CC32)cc1 (stereo unspecified)	-12.7%	50.1µM*	?	/	2.5%	?
Cc1ccc(-c2c[n+](CC(=O)Nc3nc(-c4ccc(F)cc4)cs3)c3n2CCC3)cc1	-18.3%	44.7µM*	-31.2%	-7.2%	?	-36.6%
C#CCOCCOCCOCCNc1nc(N2CCN(C(=O)[C@H](Cc3ccc(O)cc3)n3cc(CCO)nn3)CC2)nc(N2CCN(C(=O)[C@H](Cc3ccc(O)cc3)n3cc(CCO)nn3)CC2)n1	/	35.5µM*	/	1.1%	13.4%	?
COc1cc(Sc2ccc(C)cc2)c(OC)cc1N	28.2µM*	3.55µM*	22.4µM*	?	-23.1%	14.1µM*
CC(=O)N1CCc2c(sc(NC(=O)Cc3ccc(F)cc3)c2C#N)C1	21.8%	21.8%	0.3%	/	12.7%	0.9%
Cc1ccc(NC(=O)N/C=C/c2ccco2)cc1	-11.0%	?	50.1µM*	?	?	79.4µM*
CCCCS(=O)(=O)N1CCc2nc(-c3ccc(OC)cc3C)c3c(c2C1)CO[C@@H](c1ccccc1)C3	/	/	/	/	3.6%	/
NCCC[C@@H](CC(=O)N[C@@H]1CCNC[C@H]1C(=O)N[C@H](CC(=O)N[C@@H](CCC(=O)O)CC(=O)O)Cc1c[nH]c2ccccc12)NC(=O)C[C@H](Cc1ccccc1)NC(=O)[C@@H]1CCCC[C@H]1N	/	/	/	/	5.8%	/
O=S(=O)(c1cccc(-c2n[nH]c(=S)o2)c1)N1CCOCC1	-22.4%	14.1µM*	?	-0.5%	25.1µM*	-12.8%
O=C(CC1C(=O)OCCN1Cc1ccccc1)Nc1cccc(C(F)(F)F)c1 (stereo unspecified)	46.7%	-59.7%[59 µM]	-10.4%	/	/	-13.0%
CN(C(=O)c1cccc(NC(=O)Cc2ccc([N+](=O)[O-])cc2)c1)C1CC1	38.9%	/	-19.7%	-0.1%	/	/
Cc1ccc(NC(=O)c2cc3nc(-c4ccc5c(c4)OCO5)cc(C(F)(F)F)n3n2)cc1Cl	33.7%	8.1%[59 µM]	2.2%	/	/	-14.6%
Fc1ccc(-n2c(-c3ccco3)nc3nc4ccccc4nc32)cc1	30.7%	?	-11.6%	-3.2%	5.4%	13.5%
O=C(c1cccc(NS(=O)(=O)c2ccc(F)cc2)c1)N1CCN(c2ccccc2)CC1	5.4%	-45.9%	-23.9%	-8.0%	/	-32.4%
O=C(Nc1ccc(Cl)cc1)Nc1cccc2nsnc12	52.5%	65.9%[12.7 µM]	18.8%	/	?	1.4%
CCN(CC)c1ccc(NC(=O)c2ccc(S(=O)(=O)N3CCOCC3)cc2)cc1	?	/	44.7µM*	-18.4%	/	/
Cc1ccc(OCCN2CCN(C)CC2)c([N+](=O)[O-])c1	-45.0%	2.51µM*	3.55µM*	1.5%	?	50.1µM*
CC#CCN1c2ccccc2[C@]23C[C@@H](C(=O)OC)N(S(=O)(=O)c4ccc([N+](=O)[O-])cc4)C2=NC(C(=O)OC)=C(C(=O)OC)[C@H]13	/	/	/	/	0.6%	/
COCC(=O)N1CCC2(CCCN(c3ccc(-c4ccccc4)cc3)C2)CC1	/	1.1%[12.7 µM]	/	/	-20.2%	/
O=C1/C(=C\c2cccc(O)c2)SC(=S)N1Cc1ccccc1	-26.2%	-10.6%[0.501 µM]	44.7µM*	-0.1%[2.29 µM]	-6.0%	39.8µM*
COc1ccc(N(C(=O)COc2ccc(C)cc2)S(=O)(=O)c2ccc(C)cc2)cc1	32.6%	7.7%[59 µM]	3.0%	3.8%	-3.6%	-11.6%
SMILES	HP1b binding inh	G9a inh	JMJD2A Tudor inh	L3MBTL1 inh	Sfp inh	BAZ2B block
O=S(=O)(c1cnc2ccccc2c1)N1CCN(c2nc(-c3cccs3)nc3ccccc23)CC1	30.6%	/	-18.4%	/	/	/
Cc1ccc(S(=O)(=O)CC(=O)Nc2ccc3nc(C)sc3c2)cc1	34.4%	9.1%[59 µM]	-1.4%	/	17.3%	-18.3%
COc1ccc(NC(=S)Nc2ccc3snnc3c2)cc1	?	?	?	-16.4%	-17.4%	-30.7%
COc1ccc(COc2cc(-c3cccc(OC)c3)nc3ccc(NC(=O)c4cccnc4)cc23)cc1	-7.8%	50.1µM*	?	-16.9%	?	-35.4%
Cc1csc(CN(C)C(=O)CC2C(=O)NCCN2Cc2ccc(Cl)c(F)c2)n1 (stereo unspecified)	39.7%	39.8µM*	-10.4%	/	1.3%	-22.0%
O=S(=O)(Nc1ncccn1)c1ccc(NS(=O)(=O)c2cc(Cl)ccc2Cl)cc1	28.0%	?	9.6%	/	12.7%	-1.6%
COc1ccc(C2CC(c3cccs3)=NN2c2nc(-c3ccccc3)cs2)cc1OC (stereo unspecified)	0.5%	?	2.8%	8.5%	44.7µM*	-4.4%
Cc1nnc(SC(C)C(=O)Nc2ccc(N3CCOCC3)cc2)n1Cc1ccccc1 (stereo unspecified)	12.8%	70.8µM*	-10.1%	-5.9%	/	0.4%
Cc1ccc2onc(CC(=O)N3CCN(c4ccccc4)CC3)c2c1	15.4%	-6.2%[59 µM]	-30.6%	/	/	-29.8%
Cc1ccc(/C=C2/SC(=S)N(C3CCCCC3)C2=O)o1	-13.6%[57 µM]	39.8µM*	-31.7%	/	-27.2%	?
CCn1c(C)cc(C(=O)COC(=O)c2ccccc2[N+](=O)[O-])c1C	?	/	44.7µM*	-10.2%	/	/
